Results on 47 molecules are retold here after PubChem BioAssay AID504339 (National Center for Advancing Translational Sciences (NCATS), 2011).

In all, about 390,000 compounds went through this assay and about 17,000 (4.4%) were called active. Inconclusive results (about 8%) are left out. This is one part of a sample in which actives are shown more often than they occur. Values without a mark were called inactive. The call rests on the fitted dose curve; in most records, active means well fitted inhibition curve with a large enough effect; inconclusive means small, poorly fitted or top-dose-only effect; inactive means no such curve, though single readings can be large or run the other way.
On the % scale 0 is the no-effect control and ±100 the full control effect; potency means the concentration at half of the fitted maximal effect.

Lysine-specific demethylase 4A (Homo sapiens), sequence (O75164 whole entry, looked up, the tested form may be a part): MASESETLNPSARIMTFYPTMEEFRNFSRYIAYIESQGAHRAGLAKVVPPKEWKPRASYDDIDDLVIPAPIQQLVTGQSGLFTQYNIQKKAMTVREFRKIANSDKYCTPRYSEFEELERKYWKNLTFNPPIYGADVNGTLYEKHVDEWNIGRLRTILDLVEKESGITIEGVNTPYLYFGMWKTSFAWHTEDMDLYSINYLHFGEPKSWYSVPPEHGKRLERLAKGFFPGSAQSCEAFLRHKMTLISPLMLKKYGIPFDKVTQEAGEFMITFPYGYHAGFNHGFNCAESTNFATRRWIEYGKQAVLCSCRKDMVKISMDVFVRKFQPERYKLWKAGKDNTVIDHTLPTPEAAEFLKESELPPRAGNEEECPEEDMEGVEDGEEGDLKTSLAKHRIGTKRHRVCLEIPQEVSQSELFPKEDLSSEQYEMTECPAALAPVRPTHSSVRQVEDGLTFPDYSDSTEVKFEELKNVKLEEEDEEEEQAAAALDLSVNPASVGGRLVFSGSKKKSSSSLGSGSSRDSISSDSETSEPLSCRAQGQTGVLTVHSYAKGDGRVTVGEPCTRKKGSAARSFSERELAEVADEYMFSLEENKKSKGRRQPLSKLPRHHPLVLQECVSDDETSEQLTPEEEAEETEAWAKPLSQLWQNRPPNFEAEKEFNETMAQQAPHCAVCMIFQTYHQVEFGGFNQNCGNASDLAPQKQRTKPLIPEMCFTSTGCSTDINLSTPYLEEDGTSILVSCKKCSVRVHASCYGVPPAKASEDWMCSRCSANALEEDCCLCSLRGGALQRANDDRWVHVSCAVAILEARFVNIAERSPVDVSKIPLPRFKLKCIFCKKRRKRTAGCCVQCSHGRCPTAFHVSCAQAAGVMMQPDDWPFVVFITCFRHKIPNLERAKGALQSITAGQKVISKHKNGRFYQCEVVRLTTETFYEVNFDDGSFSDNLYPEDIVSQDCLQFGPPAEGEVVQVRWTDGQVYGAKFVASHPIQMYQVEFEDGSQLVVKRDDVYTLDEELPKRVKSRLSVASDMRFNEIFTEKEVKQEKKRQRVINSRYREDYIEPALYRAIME

This experiment concerns the target Lysine-specific demethylase 4A (Homo sapiens) (UniProt O75164). Description: qHTS Assay for Inhibitors of JMJD2A-Tudor Domain. Further: nearly all actives have a fitted effect of over 50% in size. To be noted: AlphaScreen JMJD2A-Tudor / H3K4me3 peptide binding; series mostly up to 114 µM; activity change, negative = inhibition: at the top concentration. (In qHTS, concentration-response curves come from the screen itself.)
`CN(C)c1cc[n+](Cc2ccccc2)cc1`: the “activity change, negative = inhibition” value was 7.22%.
`Oc1c(C=Nc2cccc3nsnc23)ccc2ccccc12`: the Potency was 89.1 µM (active).
As to `CCn1c(SCC(=O)c2ccc3ccccc3c2)nnc1-c1cccs1`, the Potency is 79.4 µM (active).
As to `O=C(NCCNc1ccccc1[N+](=O)[O-])c1ccccc1F`, the “activity change, negative = inhibition” value is -9.86%.
`CC(=O)Nc1ccc(NC(=O)COc2ccc(S(=O)(=O)NC(C)c3ccccc3)cc2)cc1` (configuration not stated): the “activity change, negative = inhibition” value was -12.4%.
For the molecule `CC(=O)c1ccc(N2CCN(C(=O)CCc3ccccc3)CC2)cc1`, the “activity change, negative = inhibition” value is -19.3%.
Same read-out and setting: the result for `Cc1ccc(Nc2nnc(-c3ccc(C)c(S(=O)(=O)N4CCCCC4)c3)c3ccccc23)cc1` reads -1.31%; that for `CCOc1ccc(CCNC(=O)Cn2nc(CC)n3c(cc4sc(CC)cc43)c2=O)cc1OCC`, -15.6%; that for `CCN(C(=O)CSc1nnc(C)n2c1cc1occc12)c1ccccc1`, -21.2%.
For the molecule `O=C(CC1C(=O)N(c2ccccc2)C(=O)N1CCc1cccs1)Nc1ccc(F)cc1` (configuration not stated), the “activity change, negative = inhibition” value was -16.2%.
As for `Cc1nc(COc2cccc(Cl)c2)sc1C(=O)/C=C/N(C)C`, the “activity change, negative = inhibition” value is -23.5%.
As to `COc1ccc(C2Nc3ccccc3C(=O)N2c2ccc(F)cc2)cc1Cn1nnc2ccccc21` (configuration not stated), the “activity change, negative = inhibition” value is 5.24%.
The same measure, in the same setting: the result for `CCC1=Nc2cc(C(=O)NCC(C)c3ccccc3)ccc2Sc2ccc(C)cc21` (configuration not stated) reads -12.7%; that for `CCNS(=O)(=O)c1cc(-c2nnc(Nc3cccc(C(F)(F)F)c3)c3ccccc23)ccc1C`, -15.9%.
Turning to `Cn1c(-c2sc3cc(C(F)(F)F)cnc3c2-c2ccccc2)n[nH]c1=S`, the “activity change, negative = inhibition” value is -31.9%.
Consider `Cc1cc(C)n(-c2nc(C(F)(F)F)nc3ccccc23)n1`, for which the “activity change, negative = inhibition” value is -5.54%.
Take `NC(=O)C1CCN(Cc2nc3c(Br)cc(Br)cc3c(=O)[nH]2)CC1`: the Potency is 3.16 µM (active).
Consider `COC(=O)COc1ccc2c(c1C)O/C(=C\c1ccco1)C2=O`, for which the “activity change, negative = inhibition” value is -23.9%.
Regarding `O=C(NCCc1csc(-c2ccc(C(F)(F)F)cc2)n1)C(=O)Nc1ccc(F)c(Cl)c1`, the “activity change, negative = inhibition” value was -12.9%.
The same measure, in the same setting: in the case of `O=C(c1ccc(CSc2ccccc2)cc1)N1CCCCCC1` it was -5.41%; in that of `O=C(N[C@@H](Cc1ccccc1)C(=O)OCc1ccccc1)c1nc[nH]c1C(=O)NC1CCNCC1`, -31.2%.
For the molecule `CCOC(=O)Cc1ccc(NC(=O)Nc2c[nH]c(=O)[nH]c2=O)cc1`, the “activity change, negative = inhibition” value was -8.28%.
The same measure, in the same setting: the result for `Cc1ccc(NC(=O)c2nc(S(=O)(=O)Cc3cccc(C)c3)ncc2Cl)cc1` reads -31.4%; that for `C[C@H](NC(=O)c1nc[nH]c1C(=O)NCC(=O)OC(C)(C)C)c1ccccc1`, -20%.
Same read-out and setting: the result for `CCN(CC)CCCN=Cc1c(O)n(-c2ccc(C)cc2)c(=O)c2ccccc12` reads -18.3%.
As to `COC(=O)c1ccc(N2CCOCC2)c(NC(=O)c2ccc3c(c2)OCCO3)c1`, the “activity change, negative = inhibition” value was -0.69%.
As to `COc1ccc(NC(=O)NC2CC3CCCC(C2)N3Cc2ccccc2)cc1` (configuration not stated), the “activity change, negative = inhibition” value is -20.1%.
In the case of `O=C1/C(=C/c2ccc(F)cc2)SC(=S)N1NS(=O)(=O)c1ccccc1`, the “activity change, negative = inhibition” value was -31.5%.
As for `COc1cccc(Cn2c(CNS(=O)(=O)c3ccc(Cl)s3)nc3cccnc32)c1`, the “activity change, negative = inhibition” value is -25.2%.
As to `COc1ccc(N2C(=O)C(CC(=O)Nc3ccccc3)N(Cc3ccc(OC)c(OC)c3)C2=O)cc1` (configuration not stated), the “activity change, negative = inhibition” value is -15.8%.
For the molecule `CCCc1cc(=O)oc2c(C)c(O)c(CN3CCCCC3)cc12`, the “activity change, negative = inhibition” value is -15.6%.
On to `O=C(NC1=CC(=O)c2ccccc2C1=O)c1ccccc1`, for which the Potency is 20 µM (active).
Turning to `CCc1nc(-c2cc(S(=O)(=O)N3CCN(c4ccc(OC)cc4)CC3)ccc2OC)no1`, the Potency is 79.4 µM (active).
Take `COc1ccc(OCCn2ccnc2C)cc1`: the Potency was 1 µM (active).
As for `COc1ccc(NC(=O)CCNS(=O)(=O)c2ccc3c(c2)CCCC(=O)N3)cc1Cl`, the “activity change, negative = inhibition” value was 2.27%.
On to `Cc1cccc(-n2cnc(C(=O)NNC(=S)Nc3ccccc3)c2)n1`, for which the Potency was 35.5 µM (active).
Take `O=C(/C=C/c1ccccc1)Nc1cc(-c2nc3cc(Cl)ccc3o2)ccc1Cl`: the “activity change, negative = inhibition” value was 1.49%.
The same measure, in the same setting: in the case of `CC(C)CNc1ncnc2c1nnn2C` it was -14.6%; in that of `Cc1cccc(NC(=O)c2cc3c(C)nn(-c4ccccc4)c3s2)c1`, 0.687%.
On to `CSC1=N/C(=C\C=C\c2cccs2)C(=O)S1`, for which the Potency was 12.6 µM (active).
In the case of `COc1cc(CN(C(=O)c2ccccc2Br)c2ccccn2)cc(OC)c1OC`, the “activity change, negative = inhibition” value is -2.98%.
Consider `COc1ccccc1NC(=O)Cn1cnc2ccc(S(=O)(=O)N3CCC(C)CC3)cc2c1=O`, for which the “activity change, negative = inhibition” value is -19.8%.
Same read-out and setting: in the case of `COc1ccc2cc(C3=CC(=O)C[C@H](c4ccc5c(c4)OCO5)C3)ccc2c1` it was -26.8%.
Regarding `Cc1cc(C)cc(NC(=O)c2cnc3sc(N4CCCC4)nn3c2=O)c1`, the “activity change, negative = inhibition” value is -29.7%.
Take `CS(=O)(=O)N(CC(=O)NCc1ccco1)c1ccc2c(c1)OCO2`: the “activity change, negative = inhibition” value was -24.4%.
Regarding `CC(C)=CCCC1(C)C=Cc2c(ccc3c2[nH]c2cc(O)c(C)cc23)O1` (configuration not stated), the Potency is 44.7 µM (active).
`CCNC(=O)Cn1nc(C)n2c(cc3c(OC)cccc32)c1=O`: the “activity change, negative = inhibition” value is -14.2%.
